Assay results published in PubChem BioAssay (NCATS).
Records with an inconclusive call do not appear. Active and inactive are the calls of the source. Unless noted, the call rests on the fitted dose curve; in most records, active means well fitted activation curve with a large enough effect; inconclusive means small, poorly fitted or top-dose-only effect; inactive means flat fitted curve, though single readings scatter.

Assay: qHTS Assay for Identification of Small Molecule Antagonists for NFkB Signaling Pathway (AID 895; active means well fitted inhibition curve with a large enough effect in the signal ratio, with a control signal flat, not every such curve was filed as active; the % refers to the signal ratio; further: potency means the concentration at half of the fitted maximal effect; on activity change, negative = inhibition: on the % scale 0 is the no-effect control and ±100 the full control effect)
Settings: NFkB beta-lactamase reporter cells, FRET ratio 460/530; series mostly up to 38.3 µM; activity change, negative = inhibition: at the top concentration
Outline: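 ME-180 NFkB-bla cells (beta-lactamase under NFkB response element), plated overnight, treated with compound then 10 pM TNF alpha (about EC50) for 5 hrs at 37 C. LiveBLAzer FRET read at 460/530 nm emission, 405 nm excitation.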
In the case of `CN1C[C@H](CNC(=O)OCc2ccccc2)C[C@@H]2c3cccc4c3c(cn4C)C[C@H]21`, the “activity change, negative = inhibition” value is reported as 17.5% (inactive). With `N[C@@H]1C[C@H]1c1ccccc1` the “activity change, negative = inhibition” value was 22.9% (inactive). With `Cc1ccc(S(=O)(=O)N[C@@H](CCCCN)C(=O)CCl)cc1` the Potency was 11.2 µM (active). For `CCCN1CCC[C@@H]2Cc3[nH]ncc3C[C@H]21`, the “activity change, negative = inhibition” value was 5.62% (inactive). In the case of `CCCN1CCC[C@@H]2Cc3nc(N)ncc3C[C@H]21`, the “activity change, negative = inhibition” value is reported as -7.89% (inactive). With `NCC(CC(=O)O)c1ccc(Cl)cc1` (stereo not drawn) the Potency was 5.62 µM (active). With `O=c1c(O)c(-c2ccc(O)c(O)c2)oc2cc(O)cc(O)c12` the Potency was 5.62 µM (active).

Assay: Confirmation and Secondary Assay for Modulators of Hemoglobin Beta Chain Splicing at IVS2 654 locus (AID 910);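 further: HeLa cells stably carrying EGFP split by mutant beta-globin IVS2-654 intron; % of control where 0% means no effect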
Settings: HeLa EGFP-654 splicing reporter, GFP fluorescence, 48 h; series mostly up to 46.1 µM; activation (splicing correction): at the top concentration
Outline: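 HeLa cells stably expressing EGFP interrupted by β-globin IVS2-654 intron, seeded overnight in Opti-MEM/2% FCS, then treated 2 days at 37 °C. Restored splicing read as total peak GFP intensity per well by laser scanning cytometry (488 nm excitation, 500–520 nm emission); 500 nM antisense PNA as control.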
With `CC(C)CC(N(C)C)C1(c2ccc(Cl)cc2)CCC1` (stereo not drawn) the “activation (splicing correction)” value was 2.5% (inactive). For `O=c1[nH]c2ccccc2n1C1CCN(CCCC(c2ccc(F)cc2)c2ccc(F)cc2)CC1`, the “activation (splicing correction)” value was -6.53% (inactive). For `CC(C)(C)NCC(O)c1cc(Cl)c(N)c(Cl)c1` (stereo not drawn), the “activation (splicing correction)” value was 8.81% (inactive). In the case of `COc1ccc(C(CN(C)C)C2(O)CCCCC2)cc1` (stereo not drawn), the “activation (splicing correction)” value is reported as 1.68% (inactive). With `CC(C)=CC1C(C(=O)OCc2cccc(Oc3ccccc3)c2)C1(C)C` (stereo not drawn) the “activation (splicing correction)” value was 7.15% (inactive). With `CCCC(C)(COC(N)=O)COC(=O)NC(C)C` (stereo not drawn) the “activation (splicing correction)” value was 2.82% (inactive). With `Cc1ncc(CNC(=O)N(CCCl)N=O)c(N)n1` the “activation (splicing correction)” value was 2.68% (inactive). With `Cc1ccc(-c2nc3ccc(C)cn3c2CC(=O)N(C)C)cc1` the “activation (splicing correction)” value was -1.12% (inactive). With `CC[N+]1(C)CCCC(OC(=O)C(O)(c2ccccc2)c2ccccc2)C1` (stereo not drawn) the “activation (splicing correction)” value was 7.68% (inactive). In the case of `CCC1(C2=NCCN2)Cc2ccccc2O1` (stereo not drawn), the “activation (splicing correction)” value is reported as -0.102% [at 38.3 µM] (inactive). With `O=c1[nH]c2ccccc2n1CCCN1CCC(n2c(=O)[nH]c3cc(Cl)ccc32)CC1` the “activation (splicing correction)” value was -3.47% (inactive). In the case of `CCC(COC(=O)c1cc(OC)c(OC)c(OC)c1)(c1ccccc1)N(C)C` (stereo not drawn), the “activation (splicing correction)” value is reported as 1.1% (inactive). In the case of `COc1ccc(Cc2nccc3cc(OC)c(OC)cc23)cc1OC`, the “activation (splicing correction)” value is reported as -6.89% (inactive). In the case of `Clc1ccc(COC(Cn2ccnc2)c2ccc(Cl)cc2Cl)cc1` (stereo not drawn), the “activation (splicing correction)” value is reported as -6.78% (inactive). For `O=[N+]([O-])c1cc([As](=O)(O)O)ccc1O`, the “activation (splicing correction)” value was -2.25% (inactive). For `Nc1ccncc1`, the “activation (splicing correction)” value was 11.4% (inactive). For `NCC(O)c1ccc(O)cc1` (stereo not drawn), the “activation (splicing correction)” value was 2.86% (inactive). For `Cc1cccc(C)c1NC1=NCCCS1`, the “activation (splicing correction)” value was -1.98% (inactive). In the case of `COc1ccccc1N1CCNCC1`, the “activation (splicing correction)” value is reported as 4.16% [at 38.3 µM] (inactive). In the case of `CC(C)=CCOc1c2occc2cc2ccc(=O)oc12`, the “activation (splicing correction)” value is reported as -6.55% (inactive). With `NCCc1cc(O)c(O)cc1O` the “activation (splicing correction)” value was -4.64% (inactive). For `CC(CCc1ccccc1)NC(C)C(O)c1ccc(O)cc1` (stereo not drawn), the “activation (splicing correction)” value was 9.17% (inactive). For `NN=C(N)N`, the “activation (splicing correction)” value was 5.88% (inactive). For `Oc1cccc2cccnc12`, the “activation (splicing correction)” value was -2.15% (inactive). In the case of `NCC(CC(=O)O)c1ccc(Cl)cc1` (stereo not drawn), the “activation (splicing correction)” value is reported as 3.3% (inactive). In the case of `CC(=O)Nc1cc([As](=O)(O)O)ccc1O`, the “activation (splicing correction)” value is reported as 4.7% (inactive).
